Test results reported in the supplement of paper PMC3334620.
Over roughly 33,000 sequences, “E-score (-0.5 to 0.5)” has its median near -0.011; the highest 2% begin near 0.28. The list comes from a sample in which the highest values are over-represented; it also holds similar and randomly drawn sequences.

The sequences below were run against T1, Gcr1 (UniProt P07261) (assay: PBM E-score (8-mer binding enrichment) (E-score (-0.5 to 0.5)); higher = stronger / more preferred TF binding). Conditions: protein concentration: 100 nM; construct: GST-full length.
T1 sequence: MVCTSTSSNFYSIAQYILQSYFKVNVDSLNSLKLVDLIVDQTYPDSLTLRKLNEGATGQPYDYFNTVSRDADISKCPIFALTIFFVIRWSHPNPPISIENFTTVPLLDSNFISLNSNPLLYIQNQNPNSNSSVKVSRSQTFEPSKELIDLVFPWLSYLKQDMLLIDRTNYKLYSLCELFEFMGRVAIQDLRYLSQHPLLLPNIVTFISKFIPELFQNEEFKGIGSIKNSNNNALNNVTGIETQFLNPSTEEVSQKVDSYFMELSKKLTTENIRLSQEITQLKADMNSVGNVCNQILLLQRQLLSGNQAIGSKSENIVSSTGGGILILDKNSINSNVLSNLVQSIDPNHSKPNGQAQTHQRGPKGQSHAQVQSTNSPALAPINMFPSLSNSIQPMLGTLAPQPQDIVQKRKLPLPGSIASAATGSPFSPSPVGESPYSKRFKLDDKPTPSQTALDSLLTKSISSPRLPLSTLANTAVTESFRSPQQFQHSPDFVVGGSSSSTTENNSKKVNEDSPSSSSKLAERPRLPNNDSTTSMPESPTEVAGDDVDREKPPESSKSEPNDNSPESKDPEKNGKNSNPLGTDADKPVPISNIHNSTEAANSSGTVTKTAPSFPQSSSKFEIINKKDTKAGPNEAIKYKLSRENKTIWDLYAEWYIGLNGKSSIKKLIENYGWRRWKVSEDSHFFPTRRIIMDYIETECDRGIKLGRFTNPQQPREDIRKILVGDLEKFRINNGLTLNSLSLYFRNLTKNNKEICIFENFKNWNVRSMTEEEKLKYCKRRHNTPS
Description: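 Universal 'all 10-mer' protein binding microarrays (Agilent AMADID 015681) probed with GST-tagged S. cerevisiae TFs (full-length or DBD) made by in vitro transcription/translation (PURExpress), about 100-200 nM. Bound TF was detected with fluorescent anti-GST. Each ungapped 8-mer (which stands for itself and its reverse complement) is scored by the PBM enrichment score (E-score), a modified Wilcoxon-Mann-Whitney statistic from -0.5 to +0.5, computed with the Universal PBM Analysis Suite. Scale: above 0.35 generally sequence-specific binding.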

Sequence	PBM E-score
AAATCCCA	0.107
CGGTGCCA	0.00263
GGATCCCA	0.391
GCCTCTCA	-0.0769
GGCCTCCA	0.172
CCTTCTAA	-0.0438
CTTCAGCA	-0.0569
CGGGCGGC	0.0469
CGGAAGAA	-0.0973
CAGGCGCG	-0.0119
AAGCAGGT	0.161
ACCGGGCT	0.113
GATGGGAA	0.123
AGGGCTTC	0.339
ATGTTGTA	0.104
CCACTTGA	0.138
AAAGCTAC	-0.0941
ATTACTGC	-0.0604
ATGGACGC	0.262
ACTCACCC	-0.126
CGCTAGGC	-0.216
ATTCCTAG	-0.0289
GTCAGGTA	0.091
GATCTGAA	-0.0028
CGACCGTC	-0.41

Sequence	PBM E-score
CCCGACGG	-0.158
AGGTGCCG	0.22
GGCCCCCA	0.231
CCGCAACA	-0.0641
CAGTGGTA	0.115
CCGGTATA	0.191
CAGGAAGG	0.184
CCAGCGTA	-0.178
CTAGGGTC	0.00957
CACGCAGC	0.295
GTAAAGAC	-0.129
ACGAACCT	-0.0495
CTATGCGA	-0.14
AACTGGAG	0.115
AGGGCGCA	-0.0301
CAACCGGA	0.206
GCCACAAA	0.0996
ATGGAATC	0.29
ACGCGTCC	0.292
GCGCAGCA	-0.0801
AGGCGAGC	-0.0288
CGGAGTAC	-0.243
AAGTAGAA	0.0726
CTGGCATC	0.304
AGGCTTCA	-0.0957

Sequence	PBM E-score
AGCTCTAA	-0.108
ATCCACTG	0.0833
AGGATCCG	0.0808
AGTGGCAA	0.088
GAGATCCC	0.0362
CTCCACAA	0.0774
AGCTGCCG	0.289
ACTCTAGG	-0.0525
CTAACCAG	0.0668
AATTTTTG	0.1
CGTGCCCA	0.0649
AAAGTGGA	0.24
CGCTCCGA	-0.0796
CCGGATTA	-0.0163
AGAACTGG	0.262
GATTTCAC	-0.0263
CGCATCCG	0.221
CCTGTGAG	-0.218
AGATTCCG	0.284
ACTTTGCA	-0.0113
AACTACTA	0.288
CCCAGCTA	-0.0278
CGCAGCCG	0.0939
ACTGGAAC	0.301
ACCGGAAT	0.185

Sequence	PBM E-score
TACCAGCA	0.0312
GATCCCAC	0.235
GACAGCTA	-0.113
CGACGCTA	0.0406
GCCTCCAC	-0.0325
CTGGGGTA	-0.0593
CACTGTAG	-0.115
GGGACCTA	0.0741
ATTAGTGG	0.388
AAGGAATA	-0.159
CGACTGGA	0.316
GTTAAAAC	-0.0162
CCATCCTA	0.0473
CAAGCGCG	-0.0724
CTGTGGGC	0.0855
ATTACTGA	-0.0681
AGAATTCC	0.164
GCGCGCCC	0.0734
ATGTGGTC	-0.0553
AAAATAGG	0.335
GAGGATAC	-0.00197
ACAGGACG	0.26
GATGCCGC	0.267
CATCCAAA	0.298
AGGCGTCA	-0.194

Sequence	PBM E-score
ATACGTAA	0.053
ACTAGCGG	-0.0781
GCTTCCCC	0.341
ATATTCCG	0.131
GGACCGAA	0.0294
AAAAGACG	0.131
CCGCAGCC	0.223
GAAGCTGC	0.406
GAGTACCC	-0.0644
GTCAGGAA	0.104
CGGGACCG	-0.00477
CTTATAAA	0.291
GGCGTCTA	0.342
GGCATCAA	0.0535
CAGCCACG	0.12
ATGAAGCC	0.145
AGAGCAGC	0.0483
ATTCCTGA	0.299
GAGTTTCA	-0.0957
ATATCCTC	-0.118
AGCCTCTA	0.0722
AAAGAGAC	0.0252
GGGCACAC	-0.0584
ATAAGAAC	0.269
CGGCACCG	0.143

Sequence	PBM E-score
GATAACAC	-0.12
CTAGCCAC	-0.154
AAAAGGAA	0.361
ATAGATTC	0.114
AATAACGT	0.00611
ATAGCATC	0.0848
CAGAAGCC	0.306
AATAGAGA	-0.0168
ACTGGAAG	0.463
ACACTCGT	-0.152
GAGAAGAA	0.0707
GGGTTAAC	0.0316
ACCCAAAT	0.233
CTCTTCAA	0.00436
CCCGCTTA	0.161
CAGATTCG	0.037
AGAGTGGG	0.177
AAGGAAGA	-0.00011
TAGGCGCA	0.225
CTAAGGCC	0.046
CAAAACGC	0.025
CTGGGTGC	0.244
CAACTCAA	0.0769
CGCTTCCA	0.351
ACGCTAGA	-0.0413

Sequence	PBM E-score
CCCGGGTA	-0.031
TATTTGGA	0.313
GGAACCCC	0.394
AATAGACT	0.0888
ATCGGGTA	-0.136
AATCTGGT	0.281
CGTGGTGC	-0.0202
AAAGTCTT	-0.247
CGGATTTC	-0.122
AAAGGAAG	0.361
TCAGCCAA	-0.102
AGATCAGA	-0.0273
GGGCTCCA	0.318
CTCTGCGC	-0.22
CCGAAGCC	0.136
GATTCCTA	0.439
CAGCTTCG	0.328
AGCTAAAC	-0.126
CTCTGTTC	-0.0161
AAGGCTGC	0.302
AGCATCCG	0.372
CGAACTAC	0.00469
CCTTCCAG	0.0686
CGAAAGGC	0.0349
CCACTAAC	0.21

Sequence	PBM E-score
ATTCCGTC	0.0616
AATTCCCA	-0.0967
CGAGCCAC	-0.116
GAAGAAGC	0.318
GAGGCGCC	0.302
ACAGGAAG	0.455
CAATTAGC	-0.0933
AAGGACGC	0.256
CCGCATCC	0.31
CTTGGTTC	0.149
ACGGATGC	0.183
AACTAAAT	0.123
GAGAGTGA	-0.261
ACTGCCAA	0.0668
GGGCGCAC	-0.138
AGGCAACC	0.0186
AAGATCCT	0.0935
GTATCTAA	0.16
AGGCATCC	0.387
GGGTGGAA	-0.113
CGTACCGC	-0.162
GCTAGCCA	-0.232
GGCAATGA	-0.202
AAGAAATT	0.0237
ATTCAGGA	0.282

Sequence	PBM E-score
GATACTGC	-0.205
AAAGTGGT	0.167
ATTTCCAA	0.0988
ACGGTATC	-0.0774
GACGGCGC	-0.0687
GAGTTCAC	-0.0309
CGCGTCTC	0.301
AGCATTCG	-0.235
GAAGCTCC	0.309
CTGGAATA	0.259
AGATACCA	0.246
AATACAAC	0.0962
CGGAGCAG	0.0182
CATCCAGA	0.268
TGGCACCA	0.321
AATCGGGC	0.114
CTCAGAAA	-0.133
ACAGCTTG	-0.199
CTAGCATC	0.315
ACTGGAGC	0.0795
CATCCAAG	-0.0862
ACAAAGCT	0.0432
AGGCCGCA	-0.0993
GTCACTAA	0.107
AGGGGAAC	-0.00862

Sequence	PBM E-score
TACCTCTA	0.238
CCATCCCC	0.0989
GAAGCCAA	0.29
AATTTGAG	0.137
CCCATCAC	-0.136
AACTTCGG	-0.0312
GGTTTGAC	0.0178
AATAGGCG	0.168
CAATGGGG	0.00495
AGGCGCGC	0.16
CCGGAACA	-0.0359
GCTTTGGA	0.0838
GCGCACCC	-0.0278
AGGCTTCC	0.436
GGGATCAC	-0.137
TGGGCAAA	-0.213
ATCCACTC	0.318
CCGGAAGG	0.0607
CGTAGAAG	0.275
AAATTGTG	-0.0559
CGCCGACG	0.0121
GCGCCCTA	0.319
GCGGAAGA	-0.195
TGTTCAAA	-0.014
GGGACCCC	0.00587

Sequence	PBM E-score
AGGGCTCC	0.143
CAAGCGGA	-0.137
CGGCAACA	0.206
AGGTTGCC	0.28
GCGGAACA	-0.172
CAACTTCA	-0.0643
ATGCCGGA	0.215
CGTATAAC	0.269
GAGGAATA	-0.146
ACGCAGCA	-0.0163
CGGATTGA	-0.116
ATTGCGGG	-0.0146
TATACGCA	0.285
GAACGCTA	-0.111
CCTGTAGA	0.283
CCGGCAGA	0.0729
AGTGCCGA	-0.0356
AGCTTCGG	0.17
ACGCAGCT	0.308
GCTGACTA	-0.0111
CTATCCCA	-0.0348
TAGTCTGA	-0.0964
AGGGCTTG	-0.209
CAAACTGA	0.105
GGGGAGCA	-0.103

Sequence	PBM E-score
AGCTTCAT	0.0447
ATTCCAGA	0.286
GCCAAGAA	0.124
AGAAGAAG	0.437
GAAGCTCA	0.224
CCGGGGAA	0.0357
GCCAAAAA	0.288
AATAGCGC	0.0793
TAGACCTA	-0.0537
CAGAAGCA	0.0126
AACCTAAA	0.294
ACTACGGG	0.00638
CCCTGGCA	-0.00029
GGGTTCAA	-0.101
CGGACGCA	0.0459
CTAGAAGC	0.154
CAGTGAGG	-0.176
ATGTACAC	0.00539
ACACTTAG	-0.0488
CTAGCACA	-0.181
AAGAAGAC	0.0399
CTTCCTCA	0.264
AATCAGAC	0.0464
CGGATCCG	0.212
GGCGGGGA	0.304

Sequence	PBM E-score
GACAAGAC	0.0539
GAAGCGGA	0.328
ATGCAAAC	0.115
GGGCGCCC	0.459
AGGCGCCT	0.321
ACAGCCAC	-0.00306
AAGTGGAT	0.136
CAGATACA	0.0958
GGGGCACC	0.351
GAGATTCA	-0.0394
CAGCAGCA	0.00017
GTATCCCA	0.339
CCACTATA	0.276
CGGAGCCA	0.282
CGTGAGGC	-0.0867
ATAGTGTG	0.106
CGGCCCCC	0.0724
CGCTTTCC	-0.0681
CGGGATTC	0.39
CTTCCAAA	0.338
CATGCCAC	-0.109
GCAGATTA	0.0499
ACGGAAGA	0.0748
AGAATGTG	-0.221
CGCCATTC	0.0469

Sequence	PBM E-score
CCACTACA	0.194
CCCCTCAC	-0.0282
GAGCGACA	-0.0391
CGTGGAAG	0.0771
GAAAACCA	0.084
GGTATTCA	0.0919
GAGCAATA	0.0781
GGCGTCCC	0.362
AAGGGCAC	-0.16
CCTAGGTC	-0.17
AATAGACA	-0.116
TACCAGGA	0.19
AAGAATCC	0.391
TAAAGAGA	0.0201
CGCTTCGA	-0.0778
CAGACGCC	0.329
ACCGTGGG	-0.00593
ACTCAATA	0.156
CGACTGGC	-0.241
